GPR151 activ – activators of human GPR151; Q8TDV0; PathHunter beta-arrestin GPR151 cells, luminescence; activation, % at 11.2 µM; 1% of 650,000 active; AID 1508602; in the data active means activation above about 4.9%
FBW7 act – activators of human E3 ligase FBW7; Q969H0; AID 1259310; 0.13% of 650,000 active; normalized activity (activation), % at 26.1 µM; AlphaScreen FBW7–phospho-cyclin E peptide binding, activator screen; in the data active means normalized activity above about 1.9%;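 further: purified mutant Fbw7 with reduced substrate affinity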
MITF inh – blocks human microphthalmia-associated transcription factor | AlphaScreen MITF homodimerization, bead proximity signal | 0.91% of 650,000 active | inhibition, % at 2.6 µM | AID 1259374 | O75030; in the data active means inhibition above about 50%
Target sequence (O75030 whole entry, looked up): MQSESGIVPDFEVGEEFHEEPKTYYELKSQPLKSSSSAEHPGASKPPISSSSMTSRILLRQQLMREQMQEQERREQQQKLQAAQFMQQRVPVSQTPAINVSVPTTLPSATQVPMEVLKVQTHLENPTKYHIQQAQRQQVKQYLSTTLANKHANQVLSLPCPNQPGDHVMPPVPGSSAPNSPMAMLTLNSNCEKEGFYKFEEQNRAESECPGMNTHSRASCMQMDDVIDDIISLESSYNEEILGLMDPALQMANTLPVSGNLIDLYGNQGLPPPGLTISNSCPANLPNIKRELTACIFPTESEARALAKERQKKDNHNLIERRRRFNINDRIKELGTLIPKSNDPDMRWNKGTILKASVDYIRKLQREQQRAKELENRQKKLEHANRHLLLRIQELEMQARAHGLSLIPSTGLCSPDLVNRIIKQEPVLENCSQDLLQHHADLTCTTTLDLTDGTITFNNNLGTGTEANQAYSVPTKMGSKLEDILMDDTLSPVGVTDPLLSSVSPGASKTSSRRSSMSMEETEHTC
TEAD-YAP inh – TEAD-YAP interaction inhibition. HEK-TIYL cells, TEAD-Gal4/YAP UAS-luciferase luminescence. inhibition, % at 9.12 µM. 1.4% of 640,000 active; in the data active means inhibition above about 32%
Each line names hits and unclear results; the compound was inactive in the other large screens. Hits are enriched below; roughly 3.5% of the tested compounds scored in any of these assays.

FC(F)(F)c1cccc(CNc2nc(Nc3ccncc3)nc3c2ncn3-c2ccsc2)c1	none
CC(C)N(CCNc1nc(-c2ccc(C(N)=O)cc2)nc2c1ncn2-c1ccsc1)C(C)C	TEAD-YAP inh 61
O=C(NCc1ccccc1)c1cccc(-c2cccs2)c1	none
c1ccc(-n2cnc3c(NC4CC4)nc(Nc4ncccn4)nc32)cc1	none
COc1ccc2[nH]c3c(c2c1)CCNC3=O	TEAD-YAP inh 46
CC(CN1CCN(C)CC1)OC(=O)c1ccccc1Br (stereo not drawn)	none
COc1cccc(C(=O)Nc2ccc(O)c(C(=O)O)c2)c1	none
COC(=O)c1ccc(/C=C/C(=O)c2ccc(F)cc2)cc1	none
Cc1sc2ncnc(N/N=C/c3ccc([N+](=O)[O-])o3)c2c1C	TEAD-YAP inh 35
Cc1ccc2nc(-c3ccc(NC(=O)C4CCCN4S(C)(=O)=O)cc3)sc2c1 (stereo not drawn)	TEAD-YAP inh 49.5
CN1CCN(C(CC(=O)c2ccc(F)cc2)C(=O)O)CC1 (stereo not drawn)	none
O=C(Nc1c2c(nn1-c1cccc(Cl)c1)CS(=O)(=O)C2)c1cccc(F)c1	none
Cc1nc(NC(=O)c2cc3ccccc3o2)ccc1I	none
COc1ccc(-c2nc(NCCN3CCOCC3)c3ncn(-c4ccsc4)c3n2)cc1	TEAD-YAP inh 51
Cc1c(C(=O)OCC(C)C)[nH]c2c1C(=O)CC(c1ccco1)C2 (stereo not drawn)	TEAD-YAP inh 49
O=C(CCc1ccccc1)Nc1ncc(Cc2ccccc2)s1	TEAD-YAP inh 49
COc1ccc(C2CC(=O)C3=C(C2)NC(C)=C(C(=O)OCc2ccccc2)C3c2ccc(OC)c(Br)c2)cc1 (stereo not drawn)	TEAD-YAP inh 48
O=C(O)c1c(Cl)nc(Cl)c([N+](=O)[O-])c1Cl	none
NC(=O)c1cc([N+](=O)[O-])ccc1N1CCOCC1	none
OCCOCCN1CCN(Cc2cccc3ccccc23)CC1	none
C=CCNC(=S)NNC(=O)c1ccccc1O	TEAD-YAP inh 88.6
CC(=O)OC1c2cc(C)ccc2NC(c2ccccc2)C1(C)C (stereo not drawn)	TEAD-YAP inh 63
COc1ccc(-c2coc3cc(OC)ccc3c2=O)cc1	none
Cn1cccc1C(CNS(=O)(=O)c1cc(F)ccc1F)N1CCCC1 (stereo not drawn)	none
CCOc1ccc(Nc2nc(N3CCN(C)CC3)c3ccccc3n2)cc1	none
O=[N+]([O-])c1c(N2CCCC2)cc(Cl)c2nonc12	TEAD-YAP inh 32.9
c1cc(-c2ocnc2-c2ccc3cn[nH]c3c2)cc(Nc2ccc(N3CCOCC3)cc2)n1	TEAD-YAP inh 58.4
COc1ccc(C(=O)Nn2c(SCc3ccc(Cl)cc3)nc3ccccc3c2=O)cc1	none
CCN1CCN(Cc2cc(Cl)c3cccnc3c2O)CC1	TEAD-YAP inh 47
Cc1ccc(-c2cnn3c(NCc4ccco4)ccnc23)cc1	none
CCOC(=O)c1c(-c2ccccc2)csc1NC(=O)CC	none
Oc1c(C(Nc2ccccn2)c2ccc(Br)cc2)ccc2cccnc12 (stereo not drawn)	TEAD-YAP inh 83.6
N#Cc1cc2c(nc1SCC(=O)Nc1nc3ccccc3s1)CCC2	TEAD-YAP inh 90
COc1ccc(CC(=O)NCc2ccc(Cl)cc2)cc1	TEAD-YAP inh 40
O=C1NC(=S)N(c2ccccc2)C(=O)/C1=C\c1ccc([N+](=O)[O-])o1	MITF inh 80
COc1ccc(Cl)cc1NC(=S)N(Cc1ccccc1)Cc1cccs1	none
COc1cc(OC)cc(C(=O)Nn2c(-c3cccc(C)c3)nc3ccccc3c2=O)c1	FBW7 act 1.9
Cc1ccc(NC2C=CS(=O)(=O)C2)cc1C (stereo not drawn)	TEAD-YAP inh 32.5
S=C(Nc1ccc(Cl)cc1)Nc1ccccn1	none
Cc1nc2cc(Cl)c([N+](=O)[O-])cc2s1	FBW7 act 2.0
CC(C)c1ccc(Nc2nnc(SCC#N)s2)cc1	none
CC(C)c1nc2c(-c3cn[nH]c3)cccc2c(=O)[nH]1	TEAD-YAP inh 32
CC(=O)NC(c1ccc(Cl)cc1Cl)c1cc([N+](=O)[O-])c2cccnc2c1O (stereo not drawn)	MITF inh 58
O=C1CCCN1CCCNc1nc(-c2ccc(N3CCOCC3)nc2)nc2c1ncn2-c1ccsc1	TEAD-YAP inh 48
COc1ccc(C(=O)Nc2cccnc2)cc1OC	none
CCC(=O)NNC(=O)CSc1nc2cc3c(cc2cc1CC)OCCO3	none
COc1cc(C2CC(=O)Nc3c2ccc2ccccc32)c(Br)c(OC)c1OC (stereo not drawn)	TEAD-YAP inh 59.0
Cc1cc(C)c(NC(=O)C(=O)N/N=C/c2ccccc2F)c(C)c1	none
O=C([C@@H](O)c1ccccc1Cl)N1CCCC(Nc2ccc3[nH]ncc3c2)C1 (stereo partly drawn)	none
COc1cc(/C=C2\N=C(c3ccccc3C)OC2=O)cc(OC)c1OC	none
COc1ccc(-c2nsc3c(N4CCN(C)CC4)ncnc23)cc1	TEAD-YAP inh 38
CNC(=O)c1ccccc1Nc1cc(Nc2ccc(N3CCOCC3)cc2OC)ncc1C	TEAD-YAP inh 44.1
CCOc1cc(OCC)c(/C=C/C(=O)O)cc1Br	none
CC(=O)O[C@H]1C(=O)[C@@]2(C)[C@H]([C@H](OC(=O)c3ccccc3)[C@]3(O)C[C@H](OC(=O)[C@H](O)[C@@H](NC(=O)c4ccccc4)c4ccccc4)C(C)=C1C3(C)C)[C@]1(OC(C)=O)CO[C@@H]1C[C@@H]2O	TEAD-YAP inh 64

Assay outcomes deposited in PubChem by The Scripps Research Institute Molecular Screening Center.
